Pf Dd2 inh: inhibitors of Plasmodium falciparum Dd2 growth. P. falciparum Dd2 growth, SYBR Green, 72 h. Potency, µM (doses to about 28.9 µM), for the others: at the highest dose activity, negative = inhibition, actives largely listed as inhibitors. actives 4.3% (n = 120,000); active = well fitted inhibition curve with a large enough effect;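 note: plate controls were DMSO vehicle for no effect and reference drug for full effect; nearly all actives have a fitted effect of over 65% in size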
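Infected erythrocytes (Dd2, 0.3% parasitemia, 2.5% hematocrit final) are added to compound in RPMI-1640/Albumax II medium, grown 72 h at 37C in low oxygen, then lysed with saponin/Triton-X containing SYBR Green and read by fluorescence.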
An asterisk follows results filed as active; i = inactive; [ ] = dose if it differs, or a comment. The sample as a whole holds a higher share of hits than the screen did. Potency is the fitted concentration of half-maximal effect.

SMILES	Pf Dd2 inh
Cc1c(Cl)cccc1-n1ncc(C(=O)N2CCOCC2)c1C1CCN(C(=O)OC(C)(C)C)CC1	-6%
COc1ccc(C(=O)N[C@@H]2CCC[C@@H]2C(=O)N2CCN(c3cc(C)ccc3C)CC2)cn1	10µM*
CC(=O)N[C@H]1C[C@@H](Cc2cc(CN(C)C)on2)C1(C)C	-17%[44.1 µM]
Cc1ccc(-c2c3c(=O)n(C)c(=O)n(C)c3cn2-c2cc(C)ccc2O)cc1	5.6µM*
O=C(c1cccnc1OC1CCN(S(=O)(=O)c2cccc(F)c2)C1)N1CCOCC1 (configuration not stated)	-4%
COCCOc1cccc(Cn2cnc(-c3ccccc3)c2-c2cnc[nH]2)c1	-12%
Cc1nc2ncccn2c1C(=O)N1CCn2nc(CO)cc2C1	2%
Cc1ccccc1-c1noc(-c2ccc(NCC3CCCO3)c([N+](=O)[O-])c2)n1 (configuration not stated)	8%
COc1ccc(N2CCN(C(=O)COc3ccc(-c4nnc5n4CCCC5)cc3)CC2)cc1	0.71µM*
O=C(CSc1ncc(CO)n1Cc1ccccc1)Nc1nc2ccccc2s1	-33%
Cc1nnsc1C(=O)N[C@H]1CCN(C(=O)CSCC(=O)O)[C@H](C(=O)N[C@H](Cc2ccccc2)C(N)=O)C1	9%
CCc1ccccc1N(C)C(=O)Nc1cn(CC(C)C)c(=O)c2ccccc12	8.9µM*
CCOc1ccc(-c2cc(C(=O)N3CCN(c4cccc(C)c4)C(C)C3)c3ccccc3n2)cc1 (configuration not stated)	-29%
CN(C)c1ccc(C(=O)N[C@H]2C[C@H]3C(=O)NC[C@@H](CCC(=O)NCc4cccnc4)N3C2)cc1	-24%
Cn1c2ccccc2c2cnn(CC(=O)NCc3ccc(Cl)cc3)c(=O)c21	22%
O=C(N[C@@H]1CCN(C(=O)c2ccc(CO)cc2)C[C@H]1O)c1cccnc1	17%
COc1ccc2nc(C)cc(Nc3ccc(Cl)c(Cl)c3)c2c1	1µM*
CCn1cc(-c2ccncc2)cc1C(=O)N1CCOCC1	-4%
CCCNC(=O)NCC1c2cc(OC)c(OC)cc2CCN1C(=O)NCC (configuration not stated)	-18%
Cc1nc(C(=O)N2C[C@@H](COCC3CC3)[C@H](c3ccccn3)C2)co1	-6%
CS(=O)(=O)N1CC2(CCN(C3COC3)C2)Cc2ccccc21 (configuration not stated)	i
CC(C)NC[C@H]1O[C@@H]2C[C@@H](CC(=O)N3CCC(F)(F)C3)O[C@@H]2[C@@H]1O	23%[44.1 µM]
Fc1ccccc1OCC1CCCN(c2nccc(-c3cccnc3)n2)C1 (configuration not stated)	4%
CCC[C@H]1CN(S(=O)(=O)c2ccc(-c3ccn[nH]3)o2)C[C@@H]1N	i
COc1ccccc1-c1cnc(NC(=O)c2cccnc2)c2c1CCO2	20%[44.1 µM]
SMILES	Pf Dd2 inh
COc1ccc(-c2cn3c(n2)sc2cc(C(=O)Nc4ccc(C)c(Cl)c4)ccc23)cc1	6.3µM*
c1ccc(CN2CCCCC2c2nc(CCOCC3CCCC3)no2)nc1 (configuration not stated)	-22%
COc1ccccc1Oc1ncccc1CNC(=O)c1cccnc1C	-5%
COc1ccccc1CCC(=O)NC1CCc2nnc(C)n2CC1 (configuration not stated)	26%
Cc1cc(C(=O)NCCc2noc(-c3ccncc3)n2)nn1C	-23%
Cc1cccc(-n2ncc(C(=O)Nc3ccc4c(c3)OCO4)c2C2CCN(C(=O)OC(C)(C)C)CC2)c1	10µM*
CCN(Cc1ccccc1)C(=O)c1cc2c(N3CCCC3)nc(C)cn2n1	i
CCS(=O)(=O)Nc1ccc(C2(C(=O)NCc3ccc(C)cc3)CCC2)cc1	-8%
CN1C(=O)C(CC(=O)Nc2ccccc2)=C2CCCCC21 (configuration not stated)	i
N#Cc1ccccc1CN1CCCC(c2nc(-c3cccnc3)no2)CCNC(=O)CC1 (configuration not stated)	-5%
CC(C)N1C[C@@H]2C[C@H]1C(=O)N(Cc1ccc(OC(F)(F)F)cc1)c1ccccc1O2	11µM*
CC(C)(C(=O)N1C[C@H](C2CC2)[C@@H](N)C1)c1ccccc1	6.3µM*
CC(=O)N1CCOc2cc(S(=O)(=O)Nc3cc(C(F)(F)F)ccc3Cl)c(C)cc21	26%
COc1ccc(CN2CCNC(=O)C2CC(=O)N2CCCC2)c(C)c1C (configuration not stated)	11%
O=C(NCC1CCN(Cc2cccc(Cl)c2)CC1)Nc1cc(Cl)ccc1Cl	i
CC(=O)NCC(=O)N1Cc2ccccc2CC2(CCN(C)C2)C1 (configuration not stated)	6%
O=C(NCCCn1ccnc1)c1ccc(C2CCCNC2)cc1 (configuration not stated)	12%
CCC(c1cccs1)N1C(=O)[C@H]2CN(S(=O)(=O)c3cccc(OC)c3)C[C@H]2C1=O (some centres not stated)	-4%
CCCSc1oc(-c2cccs2)nc1S(=O)(=O)c1ccc(C)cc1	-21%
Cc1ccc(NC(=O)C(=O)NCC(c2cccnc2)N2CCN(Cc3ccccc3)CC2)cc1Cl (configuration not stated)	3.5µM*
COCCCN1C(=O)c2[nH]nc(-c3cc(C)ccc3O)c2C1c1ccc(F)cc1 (configuration not stated)	-29%
Cc1ccc(CN2CCC3(CC2)CN[S+](=O)([O-])c2ccccc2N3)cc1	5µM*
FC1(F)CN[C@H](c2nc(-c3ccncc3)no2)C1	19%
Cc1cccc(-c2ccc3c(c2)C(=O)N2CC[C@H](NS(=O)(=O)c4cccs4)[C@H]2C(=O)N3)c1C	10µM*
COc1ccc(C2C=C(c3ccc(C)cc3)Nc3c(C(=O)Nc4ccccc4)cnn32)cc1 (configuration not stated)	8.9µM*
SMILES	Pf Dd2 inh
COc1nc2c(cc1CNC(=O)CC1CCC(=O)N1)C(=O)N(C1CCCC1)C2 (configuration not stated)	-11%
O=C(c1cccc(-n2cccn2)c1)N1CCOCC(O)(CN2CCCC2)C1 (configuration not stated)	-23%
COc1ccc(-c2noc(CSc3nnc(-c4ccncc4)n3-c3ccccc3)n2)cc1	-7%
O=C(Cn1c(SCc2cccc(F)c2)nc2ccncc21)Nc1ccc(Cl)cc1F	28%
Cn1cc(CN2C[C@H](C(=O)NCc3cccc(F)c3)C[C@H]2c2cccc(C(F)(F)F)c2)cn1	8.9µM*
COc1cc(NC(=O)O[C@@H]2CO[C@H]3[C@@H]2OC[C@@H]3NC(=O)c2cccs2)cc(OC)c1	i
c1ccc(Cn2ccnc2C2CCN(c3ncnc4ccsc34)CC2)nc1	-2%
CN1Cc2nc(Nc3ccccc3F)ccc2OCC1=O	11%[44.1 µM]
COc1ccc(/C=C/C(=O)Nc2ccc3nc4c(c(Nc5ccccc5OC)c3c2)CCCC4)cc1	1.3µM*
O=C(Cc1ccccc1)N1CCC(c2n[nH]c(=O)n2-c2ccccc2)CC1	i
CC(=O)N[C@@H]1CN(Cc2ccc(F)c(Br)c2)C[C@H]1CO	-26%
Cc1c(-c2ccc(Cl)cc2)n[nH]c1C(=O)N[C@@H]1CCNC[C@H]1O	10%
COc1ccc(-c2nc(C(C)C)nc3c2CCN(C(=O)c2cccc(Cl)c2)CC3)cc1	5.6µM*
O=C(c1ccc2c(c1)CC(=O)N2Cc1ccccc1)N1CCN(C2CCCCC2)CC1	1.4µM*
Cc1nccn1CC1(CNc2ncncn2)CC1	6%

High-throughput results from PubChem BioAssay.
